Assay outcomes: PubChem, The Scripps Research Institute Molecular Screening Center
Shown are actives, neighbours in structure and some others; about 2.4% of the full set was active somewhere.
MBD2 DNA inh – MBD2-methylated oligo binding inhibition | Q9UBB5 | TR-FRET, MBD2 binding to methylated oligonucleotide | inhibition, % at 4.4 µM | hit rate 0.31% among 370,000 | AID 686964; in the data active means inhibition above about 13%
PLCb3 inh – inhibitors of human phospholipase C beta3 | Purified PLC-beta3, fluorogenic substrate, fluorescence | inhibition, % at 12.2 µM | hit rate 0.18% among 370,000 | AID 720704; in the data active means inhibition above about 11%
Target sequence (Q01970 whole entry, looked up): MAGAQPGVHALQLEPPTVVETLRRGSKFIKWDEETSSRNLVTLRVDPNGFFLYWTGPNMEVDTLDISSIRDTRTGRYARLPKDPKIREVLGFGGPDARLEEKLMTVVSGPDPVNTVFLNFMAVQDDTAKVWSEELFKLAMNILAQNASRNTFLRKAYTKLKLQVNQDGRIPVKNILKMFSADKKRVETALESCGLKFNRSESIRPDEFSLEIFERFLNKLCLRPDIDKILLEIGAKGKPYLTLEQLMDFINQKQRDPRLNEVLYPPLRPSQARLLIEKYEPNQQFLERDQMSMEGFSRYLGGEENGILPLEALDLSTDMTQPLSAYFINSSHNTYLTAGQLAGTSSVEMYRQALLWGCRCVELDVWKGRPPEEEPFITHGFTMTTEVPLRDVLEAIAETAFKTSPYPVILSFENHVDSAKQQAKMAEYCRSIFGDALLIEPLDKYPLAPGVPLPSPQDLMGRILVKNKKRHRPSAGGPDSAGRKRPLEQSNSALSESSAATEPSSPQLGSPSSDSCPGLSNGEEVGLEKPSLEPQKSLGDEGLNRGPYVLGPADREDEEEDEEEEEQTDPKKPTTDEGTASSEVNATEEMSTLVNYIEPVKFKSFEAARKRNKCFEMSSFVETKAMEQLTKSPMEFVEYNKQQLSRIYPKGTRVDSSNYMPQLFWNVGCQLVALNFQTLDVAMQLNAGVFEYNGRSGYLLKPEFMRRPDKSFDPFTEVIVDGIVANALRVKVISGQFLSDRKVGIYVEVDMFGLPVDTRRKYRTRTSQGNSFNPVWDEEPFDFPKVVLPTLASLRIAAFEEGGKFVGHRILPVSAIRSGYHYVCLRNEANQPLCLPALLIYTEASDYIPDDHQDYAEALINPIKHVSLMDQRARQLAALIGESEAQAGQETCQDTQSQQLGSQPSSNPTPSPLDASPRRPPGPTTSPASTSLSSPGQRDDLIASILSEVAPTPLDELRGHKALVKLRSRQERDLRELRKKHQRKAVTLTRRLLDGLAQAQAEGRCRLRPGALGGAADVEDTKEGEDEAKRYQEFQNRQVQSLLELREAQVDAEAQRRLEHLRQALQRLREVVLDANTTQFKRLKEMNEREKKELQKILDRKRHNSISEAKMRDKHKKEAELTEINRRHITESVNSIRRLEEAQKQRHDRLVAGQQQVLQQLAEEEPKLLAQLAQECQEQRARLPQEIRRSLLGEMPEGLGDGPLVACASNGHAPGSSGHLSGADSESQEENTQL
LEDGF integ inh – blocks HIV-1 LEDGF/p75-dependent DNA integration. hit rate 0.64% among 370,000. inhibition, % at 3.7 µM. AID 743269. TR-FRET IN-LEDGF/p75 DNA integration, Eu/Cy5;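 active means inhibition above the screen-wide mean plus 3 SD, cut at about 13% in these data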;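 further: signal is the Cy5 over europium emission ratio at 671 and 618 nm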
UHRF1 MBD2 ctr – UHRF1 methyl-DNA binding inhibition. Q96T88. UHRF1 binding to methylated oligo, TR-FRET. inhibition, % at 4.4 µM. hit rate 0.75% among 370,000; in the data active means inhibition above about 21%;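 further: UHRF1 SRA domain binding a hemimethylated CpG hairpin DNA probe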
PLC-gamma1 inh – inhibitors of human phospholipase C gamma1 | P19174 | purified PLC-gamma1, fluorogenic substrate, fluorescence | inhibition, % at 12.2 µM | hit rate 0.84% among 370,000 | AID 720700; in the data active means inhibition above about 9.5%
Numbers stand for hits; . = inactive.

SMILES	MBD2 DNA inh	PLCb3 inh	LEDGF integ inh	UHRF1 MBD2 ctr	PLC-gamma1 inh
CCn1c(SCC(=O)Nc2cc(OC)ccc2OC)nc2c(c1=O)SCC2	.	.	.	.	.
Cc1cc(C)c2cc(CN(Cc3ccco3)C(=S)NCC3CCCO3)c(=O)[nH]c2c1 (stereo not drawn)	.	.	.	45	.
COC(=O)[C@]12C[C@H](CC(=O)NCc3ccc(OC)c(OC)c3)C(=O)N(CCC3=CCCCC3)C1=C[C@H](C1CCCC1)O[C@@H]2C	.	.	.	.	.
CC1CCN(S(=O)(=O)c2ccc3c(c2)c(=O)c(C(=O)N2CCOCC2)cn3C)CC1	.	.	.	.	.
Cc1ccc(NC(=O)NNS(=O)(=O)c2ccc(Br)cc2)cc1	.	.	.	.	.
Cc1cc(-c2ccccc2)nc2oc3c(c12)NC(=O)CN(c1ccccc1)C3=O	.	.	.	.	.
COC(=O)CSc1nnc(CNC(=O)c2ccc(S(=O)(=O)N(C)C)cc2)n1C	.	.	.	.	.
CCc1ccc(CCNC(=O)OC2CC3CC2[C@H]2CCCCN2[C@H]3C)cc1 (stereo partly drawn)	.	.	.	.	.
Cc1ccc(S(=O)(=O)OCC(=O)Nc2ccc(C(=O)O)c(O)c2)cc1	.	.	15	.	.
O=C(CC1C(=O)NCCN1C(=O)Nc1ccccc1)Nc1cccc(Cl)c1 (stereo not drawn)	.	.	.	33	.
O=C(CCN1CCOCC1)c1ccc(N2CCCCC2)cc1	.	.	.	.	.
Cc1ccccc1Nc1n[nH]c(C)c1[N+](=O)[O-]	.	.	.	.	.
COc1ccc(C2Nc3ccccc3C(=O)N2Cc2cccnc2)cc1COc1c(C)cccc1C (stereo not drawn)	.	.	.	.	.
O=C(COC(=O)C1CCC1)NC(=O)c1ccccc1	.	.	.	.	.
COc1ccc(C2C(C(=O)N3CCC(C)CC3)CC(=O)N2c2ccc(OC)cc2)cc1 (stereo not drawn)	.	.	.	.	.
O=C(Nc1cccc(C(F)(F)F)c1)OCCCN1CCC2(CCC(c3ccccc3)CC2)C1=O (stereo not drawn)	.	.	.	.	.
CCOc1ccc(-n2c(SCC(=O)Nc3ccc(S(=O)(=O)Nc4cc(C)nc(C)n4)cc3)nnc2-c2ccco2)cc1	.	.	.	.	.
O=C(O)CCc1ccc(-c2ccccc2)n1Cc1ccco1	.	.	18	.	.
N#CCC[C@H]1CC[C@]2(CCCN(Cc3ccc(Br)cc3)C2)O1	.	.	.	.	.
CCOc1ccccc1N(CC(=O)NC1CCCCC1)C(=O)c1nsc(Cl)c1Cl	.	.	.	22	.
CC(C)CN1CN2Cc3cc(F)ccc3C2CS1(=O)=O (stereo not drawn)	.	.	.	.	.
Cc1ccc(S(=O)(=O)N2CCN(C(=O)COC(=O)COc3ccc(Cl)c(C)c3)CC2)c(C)c1	.	.	.	.	.
O=C1c2c(O)cc(O)cc2O[C@H](c2ccc(O)cc2)[C@H]1O	.	.	.	.	.
O=C(NCc1ccccc1)c1ccc2nc(-c3ccco3)c(-c3ccco3)nc2c1	.	.	26.7	.	.
C[C@@H]1C[C@H](O)CCCCCC(=O)Cc2cc(O)cc(O)c2C(=O)O1	.	.	.	.	.
SMILES	MBD2 DNA inh	PLCb3 inh	LEDGF integ inh	UHRF1 MBD2 ctr	PLC-gamma1 inh
O=C(COc1cccnc1[N+](=O)[O-])N1CCN(C(=O)c2ccco2)CC1	.	.	.	25	.
CCCCN(CCCC)C(=O)/C=C/c1cccc([N+](=O)[O-])c1	.	.	.	21	.
CCCc1nc2ccc(Br)cn2c1Cc1ccccc1	.	.	.	23	.
N/C(=N\OC(=O)/C=C/c1ccc(Br)cc1)c1ccccn1	.	.	.	23	.
CCn1c(COc2ccccc2)nnc1SCc1ccc(C#N)cc1	.	.	.	.	9.6
N#CCC(=O)N/N=C/c1cc(-c2ccccc2)n(-c2ccc(Cl)cc2)c1-c1ccccc1	.	.	.	38	.
Cc1ccc(-c2cc(C(=O)NCc3ccco3)c3ccccc3n2)o1	.	.	15	.	.
CC1=C(C(=O)N2CCOCC2)CC(CC(=O)NC2CC2)C(=O)N1Cc1ccccc1 (stereo not drawn)	.	.	.	.	.
Cn1c2ccccc2c2cc(/C=N/NC(=O)c3cc(O)ccc3O)ccc21	.	.	42	.	.
COC(=O)[C@]12C[C@H](CC(=O)N3CCN(C(=O)C4CC4)CC3)C(=O)N(Cc3cccc4ccccc34)C1=C[C@H](C(C)(C)C)O[C@@H]2C	.	.	.	.	.
O=C1[C@@H](CCc2ccccc2)[C@@H]2c3ccccc3C=NN2[C@@H]2c3ccccc3C=NN12	.	.	.	.	.
CCn1c(SCC(=O)NCc2ccc3c(c2)OCO3)nc2c(c1=O)SCC2	.	.	18	.	.
CN1CCN(c2nc3c(c(=O)n(C)c(=O)n3C)n2Cc2ccccc2F)CC1	.	.	.	60.0	.
C/C(=N\NC(=O)c1cc(O)cc(O)c1)c1ccc(NC(=O)Cc2ccccc2)cc1	.	.	16	46	.
CC1CCCN(C(=O)Cn2nnc(-c3ccc([N+](=O)[O-])cc3)n2)C1 (stereo not drawn)	.	.	.	29	.
COc1ccc(CN2CCOCCOCCN(Cc3ccc(OC)cc3)CCOCCOCC2)cc1	.	.	.	.	.
CCOC(=O)Cn1cc(CN2C(C(=O)OC)CN(Cc3ccccc3)CCS2(=O)=O)nn1 (stereo not drawn)	.	.	.	.	.
O=C(C[C@@H]1C/C=C\CC[C@H](Cc2ccc(F)cc2)C(=O)OC[C@@H](Cc2ccccc2)NC1=O)NCCO	.	.	.	21	.
COc1ccc(S(=O)(=O)Nc2ccc3c(c2)C(=O)N([C@@H](C)CO)C[C@@H](C)[C@H](CN(C)C(=O)CCCN(C)C)OCCCC[C@H](C)O3)cc1	.	.	.	29.0	.
C=CCOc1ccc(C(=O)N(Cc2ccc(N(C)C)cc2)C2CCS(=O)(=O)C2)cc1 (stereo not drawn)	.	.	.	63	.
CCN(CC)S(=O)(=O)c1ccc(N2CCCC2)c(NC(=O)c2nn(C)c(=O)c3ccccc23)c1	.	.	.	.	.
Cc1ccccc1CNC(=O)CCn1nc(C)c2c(C)n(-c3ccccc3)nc2c1=O	.	.	.	22	.
C[C@@H]1CCCCO[C@H](CN(C)C(=O)C2CCCCC2)[C@@H](C)CN([C@H](C)CO)C(=O)c2cc(N(C)C)ccc2O1	.	.	.	50.0	.
Cc1nc2ccccc2n1CCc1nc2c3ccccc3nc(=S)n2[nH]1	.	.	.	22	.
C#CCNC(=O)C[C@H]1C[C@@]2(C(=O)OC)C(=C[C@H](C(C)(C)C)O[C@@H]2C)N(Cc2ccco2)C1=O	.	.	.	.	.
CC(=O)NC1(C(F)(F)F)N=C(c2ccccc2)NC1=O (stereo not drawn)	.	.	.	23	.
COc1ccc(S[C@]2(C(=O)NCC(C)C)CC(=O)N[C@@H]2c2ccc(OC)cc2)cc1	.	.	.	.	.
O=C(COC(=O)CCN1C(=O)c2ccccc2C1=O)Nc1ccccc1[N+](=O)[O-]	.	.	.	.	.
O=C(Nc1ccccc1)/C(=C\c1ccc2c(c1)OCO2)NC(=O)c1ccco1	.	.	.	.	.
O=C(O)c1ccc(S(=O)(=O)/N=C2\C=C(Nc3ccccc3F)C(=O)c3ccccc32)cc1	.	.	60	.	20
